According to PubChem BioAssay (NCATS):
Results filed as inconclusive are left out. Activity calls are given as the source filed them. Unless noted, calls follow the shape of the full dose curve.

How the values were obtained:
[1] = target: Guanidinoacetate N-methyltransferase (Homo sapiens) (UniProt Q14353); assay: Confirmatory Screen for Target Class Profiling of Small Molecule Inhibitors of Methyltransferases (AID 1745852); details: activity change, negative = inhibition: at 57.3 µM (top of the series) unless noted; also: potency is read from the fitted curve at half-maximal effect; as to activity change, negative = inhibition: % is scaled to controls: 0 for no effect and ±100 for the full control effect
[2] = target: Nicotinamide N-methyltransferase (Homo sapiens) (UniProt P40261); assay: as above; details: MTase-Glo luminescence, SAH detection, recombinant enzyme; measured here: NNMT max response; stronger effect = lower value
[3] = target: Phenylethanolamine N-methyltransferase (Homo sapiens) (UniProt P11086); assay: as above; details: MTase-Glo luminescence, SAH detection, recombinant enzyme; measured here: PNMT max response; stronger effect = lower value
[4] = NCATS anti-infectives library activity on HEK293 viability as a counter-qHTS vs the C. elegans viability qHTS (AID 1745854; active = well fitted cell-killing curve with a large enough effect;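 also: HEK293 cells exposed to compounds for 24 hr before the viability read; % is scaled to controls: 0 for no effect and ±100 for the full control effect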)
Procedure, shortened: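 Counter-screen for cytotoxicity: HEK293, 24 hr, 37C, compounds up to 41.7 uM final (a dilution series, 1:5). Readout CellTiter-Glo luminescence, 10 min RT. Digitonin control, 83.3 uM final.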

[5] = NCATS anti-infectives library activity on the primary C. elegans qHTS viability assay (AID 1745855); also: potency is read from the fitted curve at half-maximal effect
Procedure, shortened: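 GFP read-out by 488 nm laser cytometry at day 0, 3 and 7, gated on object perimeter, area and peak intensity, scored viability of PE254-GFP-FLuc worms exposed to compound in S medium with bacterial capsules at 21 °C.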

Sequence of Phenylethanolamine N-methyltransferase (Homo sapiens) (P11086 whole entry, looked up): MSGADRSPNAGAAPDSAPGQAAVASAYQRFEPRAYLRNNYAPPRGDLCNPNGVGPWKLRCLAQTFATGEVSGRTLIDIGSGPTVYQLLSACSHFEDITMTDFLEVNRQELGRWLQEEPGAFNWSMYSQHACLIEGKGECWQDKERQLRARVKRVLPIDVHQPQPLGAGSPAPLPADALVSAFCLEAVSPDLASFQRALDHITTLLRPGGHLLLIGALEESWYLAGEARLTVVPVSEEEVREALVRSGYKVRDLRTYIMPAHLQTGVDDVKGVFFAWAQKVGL
Sequence of Nicotinamide N-methyltransferase (Homo sapiens) (P40261 whole entry, looked up): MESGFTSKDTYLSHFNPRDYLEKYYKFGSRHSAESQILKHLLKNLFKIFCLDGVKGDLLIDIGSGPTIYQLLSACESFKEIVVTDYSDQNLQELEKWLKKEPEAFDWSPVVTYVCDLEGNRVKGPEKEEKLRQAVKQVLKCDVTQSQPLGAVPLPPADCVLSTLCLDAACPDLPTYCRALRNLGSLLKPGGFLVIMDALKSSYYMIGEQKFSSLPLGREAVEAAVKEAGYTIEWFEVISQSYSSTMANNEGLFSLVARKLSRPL

Structure (SMILES) | activity change, negative = inhibition [1] | activity [2] | activity [3] | Potency [1] | Potency [4] | Potency [5]
Cc1c[nH]c2nccc(Oc3c(F)cc(Nc4cc(Cl)nc(N)n4)cc3F)c12 | 0% | -27.7% | -3.98% |  |  | 
C=C(C)C(=O)OC1CC2(C)OC(=CC2=O)C(=C)CC2OC(=O)C(COC)C12 (stereo not given) | -5.17% | -5.26% | -4.08% |  |  | 
COc1cc(N2CCC(N3CCN(C)CC3)CC2)ccc1Nc1ncc(Cl)c(-c2c[nH]c3ccccc23)n1 |  | -32.6% | -23.1% | 24.1 µM (active) |  | 
C=C(C)C1Cc2cc(C(=O)OC3OC(CO)C(O)C(O)C3O)ccc2O1 (stereo not given) | -3.06% | -2.77% | -3.74% |  |  | 
C/C=C/c1ccc2c(c1)[C@@H](C)[C@H](c1ccc(O)cc1)O2 | 0.447% | -59.1% | 0.8% |  |  | 
COc1ccc(-c2cnc3ccc(NCc4ccc(S(N)(=O)=O)cc4)nn23)cc1OC |  | -24.2% | -27.8% | 38.3 µM (active) |  | 
C=C1C(=O)OC2/C=C(\CO)CC/C=C(\C=O)CC(OC(=O)CC(C)C)C12 (stereo not given) | -0.648% | -4.38% | -2.45% |  |  | 
C=C1C(=O)OC2CC3(C)C(CC12)C(C)=CC(O)C3OC(C)=O (stereo not given) | 0% | 1.24% | -2.5% |  |  | 
CC(=O)OC/C=C(\C)C(CC1C(C)=C(OC(C)=O)C(=O)C2C(C)(C)C(O)CCC12C)OC(C)=O (stereo not given) | -2.29% [at 29.8 µM] | -5.45% | -0.876% |  |  | 
C[C@]12C[C@@H](O)[C@@H]3C[C@@]1(O[C@@H]1O[C@H](CO)[C@@H](O)[C@H](O)[C@H]1O)[C@]3(COC(=O)c1ccccc1)C(=O)O2 | 0.459% [at 29.8 µM] | 0% | 6.78% |  |  | 
CCN1CCN(Cc2ccc(NC(=O)Nc3ccc(Oc4cc(NC)ncn4)cc3)cc2C(F)(F)F)CC1 | 0% | -7.66% | -2.63% |  |  | 
c1cn2cc(-c3ccc4cn[nH]c4c3)nc(Nc3ccc(N4CCOCC4)cc3)c2n1 |  | -49.6% | -53.5% | 21.5 µM (active) |  | 
CN(C)C/C=C/C(=O)Nc1cccc(C(=O)Nc2cccc(Nc3ncc(Cl)c(-c4c[nH]c5ccccc45)n3)c2)c1 | 1.16% | -56% | -9.06% |  |  | 
CN(C)C/C=C/C(=O)Nc1cccc(C(=O)Nc2ccc(Nc3nccc(-c4cccnc4)n3)cc2)c1 | 0.0986% | -7.5% | 1.39% |  |  | 
CC1=CC(=O)CC(C)(C)C1CCC(C)O[C@@H]1O[C@H](CO[C@@H]2OC[C@@H](O)[C@H](O)[C@H]2O)[C@@H](O)[C@H](O)[C@H]1O (stereo not given in full) | 0% [at 29.8 µM] | 0.168% | 0.0687% |  |  | 
COc1cccc(-c2cc(NCc3ccc4c(c3)OCO4)nc(N)n2)c1 | 0% | -16.1% | -2.8% |  |  | 
CCCCc1nc2cc(/C=C/C(=O)NO)ccc2n1CCN(CC)CC | 4.34% | -2.78% | 3.65% |  | inactive | 
COC(=O)C1=C2Nc3ccccc3C23CCN2CCCC(C(C)O)(C1)C23 (stereo not given) | 0% | 2.66% | -1.29% |  |  | 
COc1cc(NC(=O)Nc2cccc(CNC(=O)O[C@H]3CCOC3)c2)ccc1-c1cnco1 | -0.888% | -9.19% | -5.11% |  |  | 
CN(C)c1nc(NC2CCC(NCCc3ccc(Br)cc3OC(F)(F)F)CC2)nc2ccccc12 (stereo not given) | -2.23% | -85% | -42.3% |  |  | 
CCOc1cc2ncc(C#N)c(Nc3ccc(F)c(Cl)c3)c2cc1NC(=O)/C=C/CN(C)C |  | -82.7% | -97.3% | 4.82 µM (active) | inactive | 14.5 µM (active)
COc1ccc(CCO[C@@H]2O[C@H](CO[C@@H]3OC[C@H](O)[C@H](O)[C@H]3O)[C@@H](O)[C@H](O)[C@H]2O)cc1 | 2.09% [at 29.8 µM] | 1.01% | 1.06% |  |  | 
COc1cc(OC)cc(C(=O)Nc2ccc(Cl)c(-c3nc4ccc(N(C)C)cc4[nH]3)c2)c1 | -3.69% | -8.83% | -5.51% |  |  | 
Cc1nc([C@](C)(O)CO)sc1-c1cnc(N)c(O[C@H](C)c2cc(F)ccc2-n2nccn2)c1 | -0.524% | -12.8% | -10.9% |  |  | 
CCS(=O)(=O)N1CCN(c2ccc(Nc3ncc(C(N)=O)c(NC4CC4)n3)cc2)CC1 | 0% | -70.8% | -8.46% |  |  | 
N#Cc1cnc2cnc(NCc3cccnc3)cc2c1Nc1ccc(F)c(Cl)c1 | -3.05% | -57.3% | -6.2% |  |  | 
CC(C)c1c2cc(-c3ccnc(NC4CCC(NC5CCOCC5)CC4)n3)ccc2nn1C (stereo not given) |  | -14.6% | -25.7% | 38.3 µM (active) |  | 
C=C1C(=O)OC2C1CCC(=C)C1CC(OC(C)=O)C(=C)C12 (stereo not given) | -10.4% | -9.15% | -8.53% |  |  | 
CCOC(=O)CCN(C(=O)c1ccc2c(c1)nc(CNc1ccc(C(=N)N)cc1)n2C)c1ccccn1 | 2.12% | -8.7% | 0.0478% |  |  | 
